# Screens from PubChem.
# IL1B secr inh: qHTS for Inhibitors of Inflammasome Signaling: IL-1-beta AlphaLISA Primary Screen. THP-1 LPS/ATP IL-1B secretion, AlphaLISA, 16 h; active compounds read low. activity change, % at 57.5 µM. 360,000 tested, 4.7% active; in the data active = activity change below about -50%; inconclusive = mostly about -30% to -49%; also: % is scaled to controls: 0 for no effect and ±100 for the full control effect
#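 Secreted IL-1B measured by AlphaLISA bead assay after 16 h compound exposure of THP-1 cells; compounds (final up to 57.5 uM) added 1 h before LPS (250 ng/mL) and ATP (1.25 mM) stimulation; lower signal means less secretion.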
# Vif-APOBEC3G blk: qHTS for Inhibitors of Vif-A3G Interactions: qHTS; Potency, µM (doses to about 46.1 µM), without a hit: top-dose activity, negative = active, hits mostly inhibitors; HeLa A3G-eYFP + Vif (tagged APOBEC3G with the HIV-1 protein that degrades it), YFP fluorescence, overnight; AID 602310, 2012; 410,000 tested, 0.076% active; DNA dC->dU-editing enzyme APOBEC-3G (Homo sapiens), Q9HC16; also: potency is read from the fitted curve at half-maximal effect; % is scaled to controls: 0 for no effect and ±100 for the full control effect; nearly all actives have a fitted effect of over 60% in size
# Target sequence (Q9HC16 whole entry, looked up): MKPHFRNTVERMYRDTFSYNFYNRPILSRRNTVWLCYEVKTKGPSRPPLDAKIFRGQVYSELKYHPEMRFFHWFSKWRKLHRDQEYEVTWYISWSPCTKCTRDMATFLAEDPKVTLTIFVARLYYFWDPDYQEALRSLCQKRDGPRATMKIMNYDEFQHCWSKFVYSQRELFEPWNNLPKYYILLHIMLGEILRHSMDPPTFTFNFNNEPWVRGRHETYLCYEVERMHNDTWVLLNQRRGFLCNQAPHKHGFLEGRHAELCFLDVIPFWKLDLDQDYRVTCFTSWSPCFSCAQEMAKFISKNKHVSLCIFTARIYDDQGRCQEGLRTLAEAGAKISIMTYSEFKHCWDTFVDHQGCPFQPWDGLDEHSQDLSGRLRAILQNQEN
#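 Read-out is eYFP fluorescence (Ex 488/Em 500-530) from Vif-expressing HeLa A3G-eYFP cells; more signal means A3G escaped Vif-mediated degradation. Cells plated overnight, compound pinned in, incubated overnight at 37 deg C.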
# SW480 rereplic: A quantitative high throughput screen for small molecules that induce DNA re-replication in SW480 colon adenocarcinoma cells; SW480 DNA re-replication, Hoechst DNA content imaging, 48 h; Potency, µM (top dose mostly 46.1 µM), for the others: at the top dose re-replication activation, actives largely listed as activators; 340,000 tested, 1.8% active; AID 624297, 2012; also: potency is read from the fitted curve at half-maximal effect; % of control where 0% means no effect; nearly all actives have a fitted effect of over 55% in size
#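 Readout is total intensity of Hoechst-stained nuclei, excited at 405 nm and collected at 500-530 nm. Compound treatment lasted 48 hr at 37 C in 5% CO2 before staining.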
# MCF10A rerep: A quantitative high throughput screen for small molecules that induce DNA re-replication in MCF 10a normal breast cells | Potency, µM (titrated, usually from 46.1 µM), for inactives: at the top dose activity, positive = re-replication, most hits filed as activators | MCF 10A DNA re-replication, Hoechst nuclear intensity, 48 h | 350,000 tested, 2.9% active; also: potency is read from the fitted curve at half-maximal effect; % of control where 0% means no effect; nearly all actives have a fitted effect of over 50% in size
# Giardia kill: Small Molecules that selectively kill Giardia lamblia: qHTS | 340,000 tested, 0.15% active | AID 540267, 2011 | Giardia lamblia trophozoite viability | activity change, % at 7.66 µM, hits read low; in the data active = activity change below about -80%; inconclusive = between about -30% and that limit;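 also: parasites exposed to compound for two days anaerobically before the ATP read; % is scaled to controls: 0 for no effect and ±100 for the full control effect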
#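 Media and compound were dispensed first, then trophozoites at 100 cells/well; plates sat 48 hrs at 37 deg C without oxygen before ATP luminescence reagent was added and read after 15-30 min at room temperature.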
# Vif-APOBEC3F blk: qHTS for Inhibitors of Vif-A3F Interactions: qHTS | Potency, µM (top dose mostly 46.1 µM), inactives show at the highest dose activity, negative = active | HeLa A3F-eYFP + Vif (tagged APOBEC3F with the HIV-1 protein that degrades it), YFP fluorescence increase | 390,000 tested, 0.2% active | AID 602313, 2012; also: potency is read from the fitted curve at half-maximal effect; % of control where 0% means no effect; nearly all actives have a fitted effect of over 65% in size
#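 HeLa cells stably expressing Vif plus C-terminally eYFP-tagged A3F were seeded, incubated overnight at 37 deg C, dosed with compound, incubated overnight again at 37 deg C. Yellow fluorescence (Ex 488/Em 500-530) reported blocked Vif-mediated A3F-eYFP degradation.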
# The depositor's hits bear a star; ? = inconclusive; · = not tested or not shown; [ ] = dose if it differs, or a comment. Hits are enriched below; roughly 6.9% of the tested compounds scored in any of these assays. Unless noted, calls follow the shape of the dose curve; as a rule, active = well fitted curve in the direction sought with a large enough effect; inconclusive = small, poorly fitted or top-dose-only effect, or another doubt; inactive = no such curve, though single readings can be large; an effect the other way counts as inactive or inconclusive.
SMILES,IL1B secr inh,Vif-APOBEC3G blk,SW480 rereplic,MCF10A rerep,Giardia kill,Vif-APOBEC3F blk
O=Cc1ccccc1OCc1ccc2c(c1)OCO2,33,-31%,18µM*,?,-17,0%
C[C@@]12C(=O)Nc3cc(Cl)ccc3C(=O)N1[C@H]1c3ccccc3OC[C@@H]1[C@@H]2c1ccccc1,?,-3%,?,22%,-9,0%
O=C(O)c1ccc(N(Cc2ccccc2)S(=O)(=O)c2ccccc2)cc1,5,-1%,-9%,-2%,2,-2%
O=C(NCc1ccccc1Cl)C1CCN(C(=O)N2CCOc3ccccc32)CC1,·,4%,·,·,·,2%
Cc1c(C(=O)Nc2ccc(Cc3ccncc3)cc2)cccc1[N+](=O)[O-],-50*,0%,-2%,19%,-14,4%
COc1ccc(-c2nn(-c3ccccc3)cc2C=O)cc1[N+](=O)[O-],-84*,-9%,?,13%,-19,0%
COc1cc(C(=O)Nc2nc(-c3ccc(F)cc3)cs2)ccc1OCC(=O)N1CCOCC1,?,-10%,1%,23µM*,5,0%
O=C(Nc1ccc(F)cc1)c1ccc(-n2cnc3cccnc32)cc1,·,1%,·,·,·,1%
O=C(NCCc1ccc(F)cc1)Nc1ccc([N+](=O)[O-])cc1,-100*,-2%,15%,?,19,1%
Cc1nc(Nc2ccccc2)sc1C(=O)c1ccccc1,?,-21%,-8%,?,-4,13%
CCOC(=O)C1CCCN(C(=O)c2ccc3nc(-c4cccc(OC)c4)oc3c2)C1 (configuration not stated),4,?,16µM*,?,-8,-7%
O=C(CN1CCN(Cc2ccc(F)cc2Cl)S1(=O)=O)Nc1ccc(F)cc1,·,7%,·,·,·,-12%
Cc1cc(O)c(C(c2ccc(F)cc2)N2CCCCC2)c(=O)n1Cc1ccco1 (configuration not stated),·,-1%,·,·,·,4%
C=CC(=O)Nc1cccc(Oc2ccnc(Nc3ccc(N4CCN(C)CC4)cc3)n2)c1,-101*,-17%,?,18µM*,-2,6%
CCCC(=O)NC(c1ccccc1)c1ccc2cccnc2c1O (configuration not stated),176,?,?,?,5,-6%
O=C(C1=C[C@@H](C2CCCCC2)C[C@@H](OCc2ccc(CO)cc2)O1)N1CCN(Cc2ccc3c(c2)OCO3)CC1,-63*,-1%,4%[9.22 µM],?,0,6%
COc1cccc(CNC(=O)c2cc(-c3ccc(Cl)cc3)n[nH]2)c1,·,0%,·,·,·,-8%
CCC1CN(C(=O)N2CCC(C(=O)NCCC3=CCCCC3)CC2)c2cc(C)ccc2O1 (configuration not stated),·,3%,·,·,·,1%
CCOC(=O)Cn1c(=NC(=O)c2ccc([N+](=O)[O-])s2)sc2ccccc21,0,0%,?,3.7µM*,-96*,?
Cc1ccc2nc(N(CCN(C)C)C(=O)c3cc(Cl)sc3Cl)sc2c1,-15,-2%,-5%,0%,-5,2%
O=C(/C=C/c1ccco1)N1CCc2ccccc21,-27,?,-2%,0%,?,11µM*
Cc1cc(SCC(=O)OC/C(O)=C(\C#N)c2nc3ccccc3[nH]2)c(C)cc1Br,-100*,?,29%,11%,7,?
C=CCC[C@H](Cc1ccc(F)cc1)C(=O)OC[C@@H](Cc1c[nH]c2ccccc12)NC(=O)[C@@H](CC=C)CC(=O)N[C@@H](CO)Cc1ccccc1,-30,-15%,?,18µM*,25,-13%
COC(=O)[C@H](C)NC(=O)Nc1ccc(S(N)(=O)=O)cc1,23,-1%,?,?,13,-1%
COC(=O)c1cc2sccc2n1CC(=O)Nc1cc(Cl)ccc1OC,·,-13%,·,·,·,-3%
SMILES,IL1B secr inh,Vif-APOBEC3G blk,SW480 rereplic,MCF10A rerep,Giardia kill,Vif-APOBEC3F blk
C=CCn1c(=N)n(CC(O)COc2ccccc2OC)c2ccccc21 (configuration not stated),?,-2%,16%,12%,9,4%
CCN(CC)S(=O)(=O)c1ccc(NCCCn2ccnc2)c([N+](=O)[O-])c1,-12,-6%,0%,12%,-8,-5%
CCCCCc1nnc(N)s1,-10,-2%,-4%,1%,-9,-3%
Cc1ccc2cccc(NC(=O)c3ccc(-c4cc(Cl)ccc4Cl)o3)c2n1,·,2%,·,·,·,5%
COc1ccc(-c2ccc(C)cc2)cc1C1C2C=CCC(C)C2C(=O)N1Cc1ccccc1 (configuration not stated),·,-2%,·,·,-13,·
O=C(OCC(=O)N1CCCc2ccccc21)c1cnc(Cl)c(Cl)c1,-85*,9%,-7%,-3%,0,-8%
CCn1ncc(Br)c1C(=O)Nc1ccc(F)c([N+](=O)[O-])c1,-97*,2%,-3%,?,5,8%
Cc1ccc(NC(=O)c2cc(N3C(=O)C=CC3=O)ccc2N2CCOCC2)cc1Cl,-57*,-25%,?,16µM*,-1,-12%
Cc1ccc(-n2nc(C)c3c(C(F)(F)F)cc(-c4cccnc4)nc32)cc1C,·,-10%,·,·,·,1%
CN(C)Cc1csc(NC(=O)Nc2ccccc2Oc2ccccc2)n1,-104*,-10%,·,·,·,·
CCOc1ccc(NCC(=O)c2ccc(C)cc2)cc1,-81*,-3%,3%,15%,10,-17%
CCOc1ccc(-n2nc(CO)c(C(=O)NCc3cccs3)n2)cc1,·,-2%,·,·,·,1%
Cc1ccc(S(=O)(=O)CC(O)COc2ccc(F)cc2Cl)c(C)c1 (configuration not stated),-145*,2%,-8%,?,-6,?
O/C(=C\c1nc2ccccc2nc1/C=C(\O)c1ccccc1)c1ccccc1,-98*,-7%,0%,11%,?,?
CCN(c1ccccc1)S(=O)(=O)c1cccc(C(=O)NCC(c2ccco2)N2CCCCC2)c1 (configuration not stated),-55*,1%,?,19%,-2,5%
COc1ccc(S(=O)(=O)c2cc3cc(C(C)(C)C)cc(O)c3oc2=O)cc1,·,-28%,·,·,·,0%
C(=C\c1ccnc2ccccc12)/c1cc2c3c(c1)CCCN3CCC2,·,-6%,·,·,·,·
COc1ccccc1CNC(=O)C(=O)NCC1CCCN1S(=O)(=O)c1cc(C)ccc1C (configuration not stated),19,-6%,·,·,·,-1%
Clc1cccc(OCCN2CCNCC2)c1,9,0%,18µM*,4%,2,?
CC1(C)c2ccccc2C(=O)c2ccccc21,-19,5%,-4%,5%,5,-10%
Fc1ccc(NC(=S)N2CCn3cccc3C2c2cccnc2)cc1 (configuration not stated),-4,3%,-3%,0%,-24,-10%
Cc1ccc(S(=O)(=O)N(C)C)cc1NC(=O)COC(=O)/C=C/c1ccc2ccccc2n1,-106*,-23%,?,?,5,-15%
